Data published in PubChem BioAssay.

The compounds below were run on Fibrinogen (Alexa647-labelled) (assay: Alexa647-fibrinogen binding to printed small molecules – biochemical, small-molecule microarray, 635/667 nm fluorescence, artefact control for SMM control-protein annotation, profiling panel (AID 1131;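 further: z-score merges 667 nm fluorescence with per-spot signal-to-noise over triplicate slides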)). Details: fibrinogen-A647 binding fluorescence, higher = more signal.

SMILES | composite z-score
C=C(/C(=C/C[C@H](OC(C)=O)c1ccc(OCCO)cc1)c1cc(C(=O)OC)ccc1OC)C(C)C | 0.812
COCCCNC(=O)[C@@]1(Sc2ccc(C)cc2)CC(=O)N(Cc2ccccc2Cl)[C@@H]1c1ccc(CO)cc1 | 0.833
O=C(O)[C@H](Cc1ccccc1)n1cc(-c2ccccc2)nn1 | 0.368
CC(C)[Si](C#CCCCC#N)(Oc1ccccc1Br)C(C)C | 0.709
C=CC1c2cc(O)c(OC)cc2CCN1Cc1cccc(OC(F)(F)F)c1 (configuration not stated) | -0.36
O=C1OCCC=C[C@H]2OC34C=CCN(Cn5nnc6ccccc65)C(=O)[C@H]3N(CCO)C(=O)[C@@H]4C12 (some centres not stated) | -0.934
CC(C)[Si](C#C[Si](C(C)C)(C(C)C)C(C)C)(O[C@H](C)c1cn(Cc2ccccc2)nn1)C(C)C | 0.872

The compounds below were run against Follistatin (Homo sapiens) (UniProt P19883) (assay: FST protein binding to printed compounds – biochemical, small-molecule microarray, 635/667 nm fluorescence, primary screen (AID 1132)). Details: 635 nm fluorescence, higher = more signal.
Sequence of Follistatin (Homo sapiens) (P19883 whole entry, looked up): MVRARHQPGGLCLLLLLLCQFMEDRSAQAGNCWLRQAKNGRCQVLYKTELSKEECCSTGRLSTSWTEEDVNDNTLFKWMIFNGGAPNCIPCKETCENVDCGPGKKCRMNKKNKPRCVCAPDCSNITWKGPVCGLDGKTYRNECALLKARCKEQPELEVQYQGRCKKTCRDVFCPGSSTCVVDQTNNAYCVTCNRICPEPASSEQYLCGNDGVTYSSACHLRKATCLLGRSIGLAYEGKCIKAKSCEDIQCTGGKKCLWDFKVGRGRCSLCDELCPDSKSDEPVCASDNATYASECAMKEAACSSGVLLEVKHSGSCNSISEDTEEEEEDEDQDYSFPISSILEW

SMILES | composite z-score
COC(=O)C[C@H]1O[C@@H](CCc2ccccc2)[C@@H](C)[C@@H]1[Si](C)(C)c1ccc(OC)cc1 | 0.0222
CC(=CC1CCCCC1)[C@@H](NC(=O)c1cccnc1)c1ccc(-c2ccccc2)cc1 | -0.0317
[N-]=[N+]=Nc1ccccc1C[C@]1(C(=O)NCC(O)CO)N=C(c2ccc(OCCCO)cc2)O[C@H]1c1ccccc1 (some centres not stated) | 0.497
COCC(=C=CC[C@H](O)c1cccc(OCCO)c1)CCO | 1.32
COC(=O)[C@H](Cc1ccccc1)N[C@H](/C=C/C1CC1)[C@@H](O)Cc1ccccc1 | 0.395
C=CCOC(=O)[C@H]1[C@@H]2C(=O)O[C@@H](c3ccccc3)[C@@H](c3ccccc3)N2[C@@H](c2ccc(OCCOC(=O)[C@@H]3C[C@@H]4C(=O)N5CCC[C@H]5C(=O)N4[C@@H]3c3cccc(OCCO)c3)cc2)[C@]12C(=O)Nc1ccc(I)cc12 | 1.45
COCC(=C=CC[C@@H](O)c1ccc(OCCO)cc1)C[C@@H](O)c1ccccn1 | 0.979
COc1ccc([Si](C)(C)[C@@H]2[C@@H](CCO)O[C@]3(C(=O)N(Cc4cccc(N5CCOC5=O)c4)c4ccccc43)[C@H]2C)cc1 | 1
[N-]=[N+]=Nc1ccccc1[C@H]1OC(c2ccc(OCCCO)cc2)=N[C@@]1(Cc1ccccc1)C(=O)N1CCOCC1 | 1.38
CN1C(=O)C2C=CC(C(O)C=Cc3ccc([N+](=O)[O-])cc3)N(Nc3ccccc3)C2C1=O (configuration not stated) | 1.1
C#CCOc1ccc(C[C@@H](C(=O)OC)N(CC#C)[C@@H](/C=C/C2CC2)[C@H](O)Cc2ccccc2)cc1 | 0.24
O=C(NCc1ccccc1)[C@@H]1c2ccccc2C(=O)N(C2Cc3ccccc3C2)[C@H]1c1ccc(CO)cc1 | 0.957
COC(=O)c1c2oc(c1C(=O)OC)C(=O)NC1(CCCCC1)c1cn(nn1)C[C@H](Cc1ccccc1)NC(=O)N[C@H](CO)CC2 | 0.437
CCCCCCc1nc(-c2ccc(-c3ccc(Cl)c(Cl)c3)o2)cc2c1[Si](C(C)C)(C(C)C)O[C@H]2c1ccccc1 | -0.348
COCCOC(=O)N1C(=O)[C@@]2(c3cc(C#CC4(O)CCCCCC4)ccc31)[C@H](C(=O)Nc1nc3ccccc3s1)[C@H]1C(=O)O[C@H](c3ccccc3)[C@H](c3ccccc3)N1[C@@H]2c1ccc(OCCO)cc1 | 1.12
COC(=O)[C@@]1(Cc2ccc(OC)cc2)[C@H]2c3cc(C(=O)N4CCCC4)n(CCCNc4ncc(C(F)(F)F)cc4Cl)c3C[C@H]2CN1C(=O)c1ccccc1 | 1.12
COC(=O)[C@@]1(Cc2ccc(OC)cc2)[C@H]2c3cc(C(=O)N4CCCC4)n(CCc4ccc(O)c(O)c4)c3C[C@H]2CN1C(=O)c1ccccc1 | 0.442
Cc1c(NC(=O)/C(C#N)=C/c2cccc([N+](=O)[O-])c2)c(=O)n(-c2ccccc2)n1C | 0.7

SMILES | composite z-score
C[N+](C)(C)CCCC[C@@H]1NC(=O)[C@@H]2C[C@H](C(=O)NCCCCCCNC(=O)CS)[C@H](c3ccc(O)cc3)N2C1=O | 0.0054
COC(=O)[C@@]1(Cc2ccccc2)[C@H]2c3cc(C(=O)N4CCCC4)n(Cc4ccc(O)c(OC)c4)c3C[C@H]2CN1C(=O)c1ccccc1 | 0.284
O=C1O[C@@H](c2ccccc2)[C@@H](c2ccccc2)N2[C@@H](c3ccccc3OCCO)[C@]3(C(=O)Nc4ccccc43)[C@@H](C(=O)O)[C@H]12 | -0.0086
CCCNC(=O)[C@@H]1c2ccccc2C(=O)N(Cc2ccccc2OC)[C@H]1c1ccc(CO)cc1 | 0.98
CC[C@@H]1C=C(C(=O)O)[C@H](c2ccc(C)cc2)N1S(=O)(=O)c1ccc(C)cc1 | 0.163
O=C1O[C@H](c2ccccc2)[C@H](c2ccccc2)N2[C@H]1[C@@H](C(=O)NC[C@H](O)c1ccccc1)[C@]1(C(=O)Nc3ccccc31)[C@H]2c1ccc(O)cc1 | 1.22
Cc1ccc(S[C@]2(C(=O)NCC(C)C)CC(=O)N(Cc3cc(C(F)(F)F)cc(C(F)(F)F)c3)[C@@H]2c2ccc(CO)cc2)cc1 | -0.0643
COCCOC(=O)N1C(=O)[C@@]2(c3cc(C#CC4=CCCCC4)ccc31)[C@H](c1ccc(OCCO)cc1)N1[C@H](c3ccccc3)[C@H](c3ccccc3)OC(=O)[C@H]1[C@@H]2C(=O)N1CCc2cc(OC)c(OC)cc2C1 | 0.989
COc1ccccc1CN1C(=O)c2ccccc2[C@@H](C(=O)NCc2ccccc2)[C@@H]1c1ccc(CO)cc1 | 0.211
COCCOC(=O)N1C(=O)[C@@]2(c3ccccc31)[C@H](C(N)=O)[C@H]1C(=O)O[C@H](c3ccccc3)[C@H](c3ccccc3)N1[C@@H]2c1ccc(O)cc1 | 0.412
C=C(/C(=C/C[C@H](OC(C)=O)c1ccc(OCCO)cc1)c1cc(C(=O)OC)ccc1OC)C(C)C | 1.13
COCCCNC(=O)[C@@]1(Sc2ccc(C)cc2)CC(=O)N(Cc2ccccc2Cl)[C@@H]1c1ccc(CO)cc1 | 1.35
O=C(O)[C@H](Cc1ccccc1)n1cc(-c2ccccc2)nn1 | 0.571
CC(C)[Si](C#CCCCC#N)(Oc1ccccc1Br)C(C)C | 0.269
C=CC1c2cc(O)c(OC)cc2CCN1Cc1cccc(OC(F)(F)F)c1 (configuration not stated) | -0.0223
O=C1OCCC=C[C@H]2OC34C=CCN(Cn5nnc6ccccc65)C(=O)[C@H]3N(CCO)C(=O)[C@@H]4C12 (some centres not stated) | -0.851
CC(C)[Si](C#C[Si](C(C)C)(C(C)C)C(C)C)(O[C@H](C)c1cn(Cc2ccccc2)nn1)C(C)C | 0.509
